Assay results published in the supplement of paper PMC12340641.
Counter-ions that a name gives are not always drawn.

target: IKZF1 (dCK*-IKZF1 fusion in HEK293FT) (UniProt Q13422); test: inhibition of IKZF1 HTRF signal (DMSO = 0%, pomalidomide 10 uM = 100%); higher = lower IKZF1 protein level; conditions: compound concentration: 5 uM, overnight (~20 h)
How it was run: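 HEK293FT cells stably expressing a dCK*-IKZF1 fusion (2000/well, 384-well) were treated overnight at 37 °C with 5 μM compound in single wells. They were then lysed 30 min at room temperature, and lysate was incubated overnight with a commercial HTRF total-IKZF1 antibody kit. The time-resolved FRET ratio (665/620 nm) was background-subtracted. Percent inhibition of IKZF1 signal was normalised per plate to vehicle (0%) and a reference degrader (100%).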

Sequence of IKZF1 (dCK*-IKZF1 fusion in HEK293FT) (Q13422 whole entry, looked up, the tested form may be a part): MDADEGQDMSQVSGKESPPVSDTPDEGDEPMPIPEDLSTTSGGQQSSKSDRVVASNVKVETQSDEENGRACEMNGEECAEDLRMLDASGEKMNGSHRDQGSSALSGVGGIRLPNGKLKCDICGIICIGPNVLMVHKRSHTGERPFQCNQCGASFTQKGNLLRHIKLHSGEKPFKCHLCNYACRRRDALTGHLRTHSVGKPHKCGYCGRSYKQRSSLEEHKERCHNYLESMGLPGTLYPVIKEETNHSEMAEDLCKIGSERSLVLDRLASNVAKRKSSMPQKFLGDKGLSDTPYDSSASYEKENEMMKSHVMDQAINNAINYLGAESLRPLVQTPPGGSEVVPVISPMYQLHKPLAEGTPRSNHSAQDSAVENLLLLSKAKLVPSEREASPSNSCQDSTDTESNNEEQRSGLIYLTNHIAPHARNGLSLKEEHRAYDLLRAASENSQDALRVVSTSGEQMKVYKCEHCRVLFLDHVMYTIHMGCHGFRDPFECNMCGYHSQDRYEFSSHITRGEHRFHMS

Structure (SMILES)	inhibition of IKZF1 HTRF signal [%]
c1ccc(CNc2nc(NCc3ccccc3)c3ccccc3n2)cc1	-15.7
COc1ccc(-c2nc3cc(C4=NNC(=O)CC4C)ccc3[nH]2)cc1 (stereo unspecified) [Pimobendan (Vetmedin)]	-8.62
CCC(C)c1ccc(NC(=O)Cn2cnc3c2c(=O)n(C)c(=O)n3C)cc1 (stereo unspecified)	-44.5
NC(=O)NC(=O)Cc1ccccc1	-29.1
CNC(=O)Nc1ccc(-c2nc(N3CC4CCC(C3)O4)c3cnn(C4CCC5(CC4)OCCO5)c3n2)cc1	70.5
COc1c(C/C=C(\C)CCC(=O)O)c(O)c2c(O)occ2c1C [Mycophenolic Acid]	14.9
CCCCC1OC(=O)c2ccccc21 (stereo unspecified) [Butylphthalide]	-30.6
CCN(CC)CCCC(C)Nc1ccnc2cc(Cl)ccc12 (stereo unspecified)	-24.3
CC[n+]1c(-c2ccccc2)c2cc(N)ccc2c2ccc(N)cc21	39.8
Clc1ccc(COC(Cn2ccnc2)c2ccc(Cl)cc2Cl)cc1 (stereo unspecified) [Econazole Nitrate]	-40.1
O=C(/C=C/c1ccc(O)cc1)c1ccc(O)cc1O [Isoliquiritigenin]	-0.21
CCSc1ccc2c(c1)N(CCCN1CCN(C)CC1)c1ccccc1S2 [thiethylperazine]	24.1
Clc1cccc(Cl)c1CSc1nnc(-c2cnccn2)s1 [yoda-1]	3.26
Cc1cc(C2CCCCC2)n(O)c(=O)c1 [Ciclopirox]	24.4
COc1cccc2c(O)c3c(O)c4c(c(O)c3c(O)c12)=C(O[C@H]1C[C@H](N)[C@H](O)[C@H](C)O1)C[C@](O)(C(C)=O)C=4 [Daunorubicin HCl]	56.3
O=C(/C=C/c1cccnc1)c1ccncc1	-25
COCCOC(=O)C1=C(C)NC(C)=C(C(=O)OC(C)C)C1c1cccc([N+](=O)[O-])c1 (stereo unspecified)	-29.4
COC(=O)Nc1nc2ccc(Sc3ccccc3)cc2[nH]1	-26.6
Nc1nc2c(ccc3ccccc32)s1	-31

Structure (SMILES)	inhibition of IKZF1 HTRF signal [%]
c1cc2c(cc1C1CCCCC1)c1c3n2CCNC3CCC1 (stereo unspecified) [tetrindole]	-27.2
CN(C)CCCN1c2ccccc2Sc2ccc(Cl)cc21	-47.9
CC(=O)Nc1cccc(Nc2ncnc(N3CCC(OCc4ccc(OC(F)(F)F)cc4)CC3)n2)c1C	4.12
Cn1c(NCCN(CCO)CCCc2ccc([N+](=O)[O-])cc2)cc(=O)n(C)c1=O [nifekalant]	-33.5
COC(=O)Nc1nc2cc(SC(C)C)ccc2[nH]1 [methiazole]	36.1
O=C(Nc1cnc(Cl)nc1)c1ccc(F)c(F)c1	-25.3
NCCNc1ccc(NCCN)c2c1C(=O)c1ccncc1C2=O.O=C(O)/C=C\C(=O)O.O=C(O)/C=C\C(=O)O [Pixantrone (dimaleate)]	-28.2
Cc1ccc(S(=O)(=O)NC(=O)NN2CC3CCCC3C2)cc1 (stereo unspecified)	-29.9
Nc1nc(=O)n([C@H]2C[C@H](O)[C@@H](CO)O2)cc1F [5-Fluoro-2'-deoxycytidine]	-4.07
COc1cc(NS(=O)(=O)c2ccc(N)cc2)nc(OC)n1	-24.5
O=c1c(O)c(-c2ccc(O)c(O)c2)oc2cc(O)ccc12 [Fisetin (Fustel)]	11.3
Nc1ccc(-c2ccc3ncc4ccc(=O)n(-c5cccc(C(F)(F)F)c5)c4c3c2)cn1 [torin-2]	66.5
O=C(Nc1ccc(C(O)(C(F)(F)F)C(F)(F)F)cc1)c1ccc(C(F)(F)F)cc1	-28.5
CCN(CC)C(=S)SSC(=S)N(CC)CC	-34.2
CNCCC(Oc1ccc(C(F)(F)F)cc1)c1ccccc1 (stereo unspecified)	-36.8
CC[C@]1(O)C[C@@H]2C[N@@](CCc3c([nH]c4ccccc34)[C@@](C(=O)OC)(c3cc4c(cc3OC)N(C)[C@H]3[C@@](O)(C(=O)OC)[C@H](OC(C)=O)[C@]5(CC)C=CCN6CC[C@]43[C@@H]65)C2)C1.O=S(=O)(O)O [Vinblastine (sulfate)]	-4.41
CC(C)CCN1c2nc(Nc3cc(F)c(O)c(F)c3)ncc2N(C)C(=O)C1C (stereo unspecified)	-50.7
CCN(c1ccccc1)c1cc(NC)[n+](C)c(C)n1	26.3
CN1CCN(C2=Nc3ccccc3Sc3ccc(Cl)cc32)CC1 [Clothiapine]	23.7

tested on: HEK293FT dCK*-only; test: relative growth in counter assay (no AraC = 100%, AraC + DMSO = 0%); higher = more growth rescue independent of IKZF1; conditions: compound concentration: 5 uM; AraC concentration: 0.3 uM; overnight pretreatment + 4 days AraC
How it was run: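 In 384-well plates, 300 HEK293FT cells per well expressing an engineered kinase construct alone got 5 μM compound 2 h after seeding. After overnight at 37 °C, 0.3 μM nucleoside suicide substrate plus medium was applied for 4 days. Counting of Hoechst 33342-stained nuclei by imaging on day 5 was normalised per plate, with 100% for no-substrate wells and 0% for substrate plus vehicle.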

Structure (SMILES)	relative growth in counter assay [%]
c1ccc(CNc2nc(NCc3ccccc3)c3ccccc3n2)cc1	-18.5
COc1ccc(-c2nc3cc(C4=NNC(=O)CC4C)ccc3[nH]2)cc1 (stereo unspecified) [Pimobendan (Vetmedin)]	-0.97
CCC(C)c1ccc(NC(=O)Cn2cnc3c2c(=O)n(C)c(=O)n3C)cc1 (stereo unspecified)	-2.66
NC(=O)NC(=O)Cc1ccccc1	4.08
CNC(=O)Nc1ccc(-c2nc(N3CC4CCC(C3)O4)c3cnn(C4CCC5(CC4)OCCO5)c3n2)cc1	-32.9
COc1c(C/C=C(\C)CCC(=O)O)c(O)c2c(O)occ2c1C [Mycophenolic Acid]	-30.9
CCCCC1OC(=O)c2ccccc21 (stereo unspecified) [Butylphthalide]	1.67
CCN(CC)CCCC(C)Nc1ccnc2cc(Cl)ccc12 (stereo unspecified)	-29.9
CC[n+]1c(-c2ccccc2)c2cc(N)ccc2c2ccc(N)cc21	-32.8
Clc1ccc(COC(Cn2ccnc2)c2ccc(Cl)cc2Cl)cc1 (stereo unspecified) [Econazole Nitrate]	3.6
O=C(/C=C/c1ccc(O)cc1)c1ccc(O)cc1O [Isoliquiritigenin]	-7.18
CCSc1ccc2c(c1)N(CCCN1CCN(C)CC1)c1ccccc1S2 [thiethylperazine]	-4.22
Clc1cccc(Cl)c1CSc1nnc(-c2cnccn2)s1 [yoda-1]	-3.89
Cc1cc(C2CCCCC2)n(O)c(=O)c1 [Ciclopirox]	-31.2
COc1cccc2c(O)c3c(O)c4c(c(O)c3c(O)c12)=C(O[C@H]1C[C@H](N)[C@H](O)[C@H](C)O1)C[C@](O)(C(C)=O)C=4 [Daunorubicin HCl]	-34.8
O=C(/C=C/c1cccnc1)c1ccncc1	-28.4
COCCOC(=O)C1=C(C)NC(C)=C(C(=O)OC(C)C)C1c1cccc([N+](=O)[O-])c1 (stereo unspecified)	-11.4
COC(=O)Nc1nc2ccc(Sc3ccccc3)cc2[nH]1	-32.4
Nc1nc2c(ccc3ccccc32)s1	4.08

Structure (SMILES)	relative growth in counter assay [%]
c1cc2c(cc1C1CCCCC1)c1c3n2CCNC3CCC1 (stereo unspecified) [tetrindole]	-33
CN(C)CCCN1c2ccccc2Sc2ccc(Cl)cc21	-0.83
CC(=O)Nc1cccc(Nc2ncnc(N3CCC(OCc4ccc(OC(F)(F)F)cc4)CC3)n2)c1C	-5.23
Cn1c(NCCN(CCO)CCCc2ccc([N+](=O)[O-])cc2)cc(=O)n(C)c1=O [nifekalant]	-3.87
COC(=O)Nc1nc2cc(SC(C)C)ccc2[nH]1 [methiazole]	-32.7
O=C(Nc1cnc(Cl)nc1)c1ccc(F)c(F)c1	1.83
NCCNc1ccc(NCCN)c2c1C(=O)c1ccncc1C2=O.O=C(O)/C=C\C(=O)O.O=C(O)/C=C\C(=O)O [Pixantrone (dimaleate)]	-13
Cc1ccc(S(=O)(=O)NC(=O)NN2CC3CCCC3C2)cc1 (stereo unspecified)	3.82
Nc1nc(=O)n([C@H]2C[C@H](O)[C@@H](CO)O2)cc1F [5-Fluoro-2'-deoxycytidine]	-26.3
COc1cc(NS(=O)(=O)c2ccc(N)cc2)nc(OC)n1	-0.83
O=c1c(O)c(-c2ccc(O)c(O)c2)oc2cc(O)ccc12 [Fisetin (Fustel)]	-3.66
Nc1ccc(-c2ccc3ncc4ccc(=O)n(-c5cccc(C(F)(F)F)c5)c4c3c2)cn1 [torin-2]	-34.6
O=C(Nc1ccc(C(O)(C(F)(F)F)C(F)(F)F)cc1)c1ccc(C(F)(F)F)cc1	49.3
CCN(CC)C(=S)SSC(=S)N(CC)CC	-35.6
CNCCC(Oc1ccc(C(F)(F)F)cc1)c1ccccc1 (stereo unspecified)	6.85
CC[C@]1(O)C[C@@H]2C[N@@](CCc3c([nH]c4ccccc34)[C@@](C(=O)OC)(c3cc4c(cc3OC)N(C)[C@H]3[C@@](O)(C(=O)OC)[C@H](OC(C)=O)[C@]5(CC)C=CCN6CC[C@]43[C@@H]65)C2)C1.O=S(=O)(O)O [Vinblastine (sulfate)]	-34.3
CC(C)CCN1c2nc(Nc3cc(F)c(O)c(F)c3)ncc2N(C)C(=O)C1C (stereo unspecified)	-32.3
CCN(c1ccccc1)c1cc(NC)[n+](C)c(C)n1	3.09
CN1CCN(C2=Nc3ccccc3Sc3ccc(Cl)cc32)CC1 [Clothiapine]	0.53
